# Measurements from paper PMC7862700, “An all-to-all approach to the identification of sequence-specific readers for epigenetic DNA modifications on cytosine”.
# Legend:
# Experiment in all cases: DAPPL (digital affinity profiling via proximity ligation, sequencing); 10 mM Tris-HCl pH 7.5, 50 mM NaCl, 1 mM DTT, 4% glycerol, room temperature, 30 min; GST-TFs on glutathione beads, 16-mer random dsDNA library, 0.1% formaldehyde crosslink after washing; high values mean tight binding
# FLI1 = molecular target: T1, FLI1 (Homo sapiens, UniProt Q01543 1-452); conditions: protein: recombinant; tags: N-terminal GST; dsDNA, one strand shown
# T1 sequence: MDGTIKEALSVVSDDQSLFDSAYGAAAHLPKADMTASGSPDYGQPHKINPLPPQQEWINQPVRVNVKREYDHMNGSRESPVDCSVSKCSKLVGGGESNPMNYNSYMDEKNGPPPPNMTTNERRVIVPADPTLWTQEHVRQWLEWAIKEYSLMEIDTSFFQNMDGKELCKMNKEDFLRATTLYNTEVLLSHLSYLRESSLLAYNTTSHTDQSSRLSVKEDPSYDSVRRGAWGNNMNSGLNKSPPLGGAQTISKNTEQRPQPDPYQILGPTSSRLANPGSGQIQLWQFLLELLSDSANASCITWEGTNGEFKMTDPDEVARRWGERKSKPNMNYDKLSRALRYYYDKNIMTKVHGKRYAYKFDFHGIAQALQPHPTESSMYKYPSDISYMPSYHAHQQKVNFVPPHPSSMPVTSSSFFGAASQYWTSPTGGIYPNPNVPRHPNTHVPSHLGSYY
# How it was run: (§1)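 Pools were built from human transcription factors expressed in yeast as GST fusions, captured on glutathione beads and DNA-barcoded, along with a tag-only sample. Incubation with 200 nmole of a 16-mer random double-stranded DNA library lasted 30 min at room temperature in Tris/NaCl/DTT/glycerol buffer, and was followed by washing, 0.1% formaldehyde crosslinking, proximity ligation, PCR amplification and Illumina NextSeq500 sequencing. Binding signal is the quotient of each hexamer's read frequency for a factor and its frequency for the tag-only sample.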
# ELK1 = molecular target: T2, ELK1 (Homo sapiens, UniProt P19419 1-428); conditions: protein: recombinant; tags: N-terminal GST; dsDNA, one strand shown
# T2 sequence: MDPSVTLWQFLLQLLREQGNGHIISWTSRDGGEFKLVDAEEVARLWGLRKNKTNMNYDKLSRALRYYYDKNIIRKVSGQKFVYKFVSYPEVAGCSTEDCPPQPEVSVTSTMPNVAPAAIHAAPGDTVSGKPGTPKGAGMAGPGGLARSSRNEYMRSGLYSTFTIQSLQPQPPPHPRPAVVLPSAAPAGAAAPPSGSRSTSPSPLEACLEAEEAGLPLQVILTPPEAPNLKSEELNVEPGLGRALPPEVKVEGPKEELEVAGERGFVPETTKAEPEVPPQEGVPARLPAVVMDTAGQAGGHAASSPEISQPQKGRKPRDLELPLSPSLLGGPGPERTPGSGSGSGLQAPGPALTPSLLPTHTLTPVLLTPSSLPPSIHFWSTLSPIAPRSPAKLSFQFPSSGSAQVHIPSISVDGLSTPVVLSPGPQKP
# How it was run: as §1
# GABPA = molecular target: T3, GABPA (Homo sapiens, UniProt Q06546 1-454); conditions: protein: recombinant; tags: N-terminal GST; dsDNA, one strand shown
# T3 sequence: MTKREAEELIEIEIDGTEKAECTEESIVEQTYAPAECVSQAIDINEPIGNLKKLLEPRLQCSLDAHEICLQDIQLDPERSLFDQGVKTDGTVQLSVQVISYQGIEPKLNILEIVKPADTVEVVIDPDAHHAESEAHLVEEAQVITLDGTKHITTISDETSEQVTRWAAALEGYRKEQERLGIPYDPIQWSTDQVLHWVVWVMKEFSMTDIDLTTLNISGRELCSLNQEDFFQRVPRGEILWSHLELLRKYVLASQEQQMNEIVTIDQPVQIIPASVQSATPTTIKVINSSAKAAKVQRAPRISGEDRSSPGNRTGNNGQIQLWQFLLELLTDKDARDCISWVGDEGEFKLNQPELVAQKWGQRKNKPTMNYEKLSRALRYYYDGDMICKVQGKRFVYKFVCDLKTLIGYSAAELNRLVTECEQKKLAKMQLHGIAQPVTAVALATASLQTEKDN
# How it was run: as §1
# ERG = molecular target: T4, ERG (Homo sapiens, UniProt P11308 1-479); conditions: protein: recombinant; tags: N-terminal GST; dsDNA, one strand shown
# T4 sequence: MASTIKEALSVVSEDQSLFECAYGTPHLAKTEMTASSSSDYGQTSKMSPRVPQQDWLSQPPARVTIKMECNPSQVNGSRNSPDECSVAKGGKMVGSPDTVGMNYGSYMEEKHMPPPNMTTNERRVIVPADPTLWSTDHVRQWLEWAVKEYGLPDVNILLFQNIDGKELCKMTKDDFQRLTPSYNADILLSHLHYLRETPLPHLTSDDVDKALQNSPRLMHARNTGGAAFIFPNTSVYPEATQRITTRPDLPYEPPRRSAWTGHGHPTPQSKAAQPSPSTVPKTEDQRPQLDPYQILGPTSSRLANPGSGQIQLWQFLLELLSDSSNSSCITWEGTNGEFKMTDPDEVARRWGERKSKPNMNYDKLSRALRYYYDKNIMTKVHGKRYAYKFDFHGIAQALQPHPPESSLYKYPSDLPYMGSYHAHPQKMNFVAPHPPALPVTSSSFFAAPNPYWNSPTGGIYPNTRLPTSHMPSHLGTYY
# How it was run: as §1
# ELF1 = ELF1 (Homo sapiens, UniProt P32519 1-619); conditions: protein: recombinant; tags: N-terminal GST; dsDNA, one strand shown
# Sequence of ELF1 (P32519 whole entry): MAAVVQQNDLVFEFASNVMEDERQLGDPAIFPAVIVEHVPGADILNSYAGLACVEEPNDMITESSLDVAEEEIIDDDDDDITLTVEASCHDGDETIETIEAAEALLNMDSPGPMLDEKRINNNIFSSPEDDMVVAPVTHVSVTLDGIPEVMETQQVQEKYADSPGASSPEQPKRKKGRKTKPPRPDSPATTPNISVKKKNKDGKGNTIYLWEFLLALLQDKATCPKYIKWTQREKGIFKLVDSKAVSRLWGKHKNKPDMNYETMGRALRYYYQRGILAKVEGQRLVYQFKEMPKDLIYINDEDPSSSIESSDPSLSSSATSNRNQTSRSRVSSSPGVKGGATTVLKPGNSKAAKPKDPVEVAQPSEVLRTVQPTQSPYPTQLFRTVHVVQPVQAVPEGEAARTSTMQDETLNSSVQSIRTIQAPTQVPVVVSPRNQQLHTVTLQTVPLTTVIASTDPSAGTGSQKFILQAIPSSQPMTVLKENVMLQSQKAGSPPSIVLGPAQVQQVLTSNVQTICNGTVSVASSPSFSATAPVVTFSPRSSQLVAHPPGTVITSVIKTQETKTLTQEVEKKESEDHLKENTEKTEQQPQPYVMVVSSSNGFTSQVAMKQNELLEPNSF
# How it was run: as §1
# EHF = molecular target: T5, EHF (Homo sapiens, UniProt Q9NZC4 1-300); conditions: protein: recombinant; tags: N-terminal GST; dsDNA, one strand shown
# T5 sequence: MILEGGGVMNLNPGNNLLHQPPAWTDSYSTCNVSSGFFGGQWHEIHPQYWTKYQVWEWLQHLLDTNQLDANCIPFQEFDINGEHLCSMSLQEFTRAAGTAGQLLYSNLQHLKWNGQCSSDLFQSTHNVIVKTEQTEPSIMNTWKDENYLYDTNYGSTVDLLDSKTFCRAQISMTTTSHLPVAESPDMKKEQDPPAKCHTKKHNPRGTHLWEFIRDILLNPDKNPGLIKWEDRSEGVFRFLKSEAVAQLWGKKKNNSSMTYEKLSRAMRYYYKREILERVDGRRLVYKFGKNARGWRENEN
# How it was run: as §1
# SPI1 = SPI1 (Homo sapiens, UniProt P17947 1-270); conditions: protein: recombinant; tags: N-terminal GST; dsDNA, one strand shown
# How it was run: as §1
# SPIB = SPIB (Homo sapiens, UniProt Q01892 1-262); conditions: protein: recombinant; tags: N-terminal GST; dsDNA, one strand shown
# Sequence of SPIB (Q01892 whole entry): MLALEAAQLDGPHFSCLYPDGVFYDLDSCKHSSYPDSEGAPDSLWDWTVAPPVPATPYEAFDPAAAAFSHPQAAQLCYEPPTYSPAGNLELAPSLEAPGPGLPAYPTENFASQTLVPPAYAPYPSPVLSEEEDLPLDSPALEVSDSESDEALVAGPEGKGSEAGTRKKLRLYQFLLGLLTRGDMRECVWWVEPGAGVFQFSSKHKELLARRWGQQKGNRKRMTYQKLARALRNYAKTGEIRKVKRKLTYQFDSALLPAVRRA
# How it was run: as §1
# ELK3 = molecular target: T6, ELK3 (Homo sapiens, UniProt P41970 1-407); conditions: protein: recombinant; tags: N-terminal GST; dsDNA, one strand shown
# T6 sequence: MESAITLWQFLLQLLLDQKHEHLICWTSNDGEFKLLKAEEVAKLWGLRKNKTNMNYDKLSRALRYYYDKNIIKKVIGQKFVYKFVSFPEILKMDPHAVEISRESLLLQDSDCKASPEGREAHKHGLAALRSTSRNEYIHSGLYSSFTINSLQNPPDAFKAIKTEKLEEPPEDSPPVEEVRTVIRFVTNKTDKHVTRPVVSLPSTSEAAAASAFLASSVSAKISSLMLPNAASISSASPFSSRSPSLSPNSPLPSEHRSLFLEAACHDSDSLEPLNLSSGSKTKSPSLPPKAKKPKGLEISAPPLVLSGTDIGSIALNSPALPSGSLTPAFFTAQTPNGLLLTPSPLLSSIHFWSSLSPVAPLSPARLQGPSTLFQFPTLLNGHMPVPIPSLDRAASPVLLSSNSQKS
# How it was run: as §1
# FEV = molecular target: T7, FEV (Homo sapiens, UniProt Q99581 1-238); conditions: protein: recombinant; tags: N-terminal GST; dsDNA, one strand shown
# T7 sequence: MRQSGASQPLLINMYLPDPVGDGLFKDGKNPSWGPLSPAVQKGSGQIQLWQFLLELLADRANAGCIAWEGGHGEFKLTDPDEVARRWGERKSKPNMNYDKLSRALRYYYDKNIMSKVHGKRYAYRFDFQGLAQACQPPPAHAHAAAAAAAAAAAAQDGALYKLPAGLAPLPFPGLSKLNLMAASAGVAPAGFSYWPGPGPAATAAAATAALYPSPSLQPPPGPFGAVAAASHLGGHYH
# How it was run: as §1
# ETV5 = ETV5 (Homo sapiens, UniProt P41161 1-510); conditions: protein: recombinant; tags: N-terminal GST; dsDNA, one strand shown
# Sequence of ETV5 (P41161 whole entry): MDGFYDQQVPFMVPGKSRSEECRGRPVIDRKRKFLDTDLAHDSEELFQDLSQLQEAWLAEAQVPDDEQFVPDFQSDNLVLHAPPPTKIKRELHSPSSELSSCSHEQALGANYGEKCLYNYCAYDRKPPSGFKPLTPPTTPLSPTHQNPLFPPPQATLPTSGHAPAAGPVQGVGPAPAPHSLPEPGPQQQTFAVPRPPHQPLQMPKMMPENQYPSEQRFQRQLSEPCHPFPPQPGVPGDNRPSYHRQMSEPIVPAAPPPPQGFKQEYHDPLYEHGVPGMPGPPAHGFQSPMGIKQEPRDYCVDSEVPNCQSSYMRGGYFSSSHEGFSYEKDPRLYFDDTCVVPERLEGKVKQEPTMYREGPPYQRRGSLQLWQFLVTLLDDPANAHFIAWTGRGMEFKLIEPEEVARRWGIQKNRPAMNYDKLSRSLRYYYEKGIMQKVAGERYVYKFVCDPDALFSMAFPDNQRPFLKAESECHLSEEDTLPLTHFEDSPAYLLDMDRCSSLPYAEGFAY
# How it was run: as §1
# HSF1 = HSF1 (Homo sapiens, UniProt Q00613 1-529); conditions: protein: recombinant; tags: N-terminal GST; chain copies: 3; dsDNA, one strand shown
# Sequence of HSF1 (Q00613 whole entry): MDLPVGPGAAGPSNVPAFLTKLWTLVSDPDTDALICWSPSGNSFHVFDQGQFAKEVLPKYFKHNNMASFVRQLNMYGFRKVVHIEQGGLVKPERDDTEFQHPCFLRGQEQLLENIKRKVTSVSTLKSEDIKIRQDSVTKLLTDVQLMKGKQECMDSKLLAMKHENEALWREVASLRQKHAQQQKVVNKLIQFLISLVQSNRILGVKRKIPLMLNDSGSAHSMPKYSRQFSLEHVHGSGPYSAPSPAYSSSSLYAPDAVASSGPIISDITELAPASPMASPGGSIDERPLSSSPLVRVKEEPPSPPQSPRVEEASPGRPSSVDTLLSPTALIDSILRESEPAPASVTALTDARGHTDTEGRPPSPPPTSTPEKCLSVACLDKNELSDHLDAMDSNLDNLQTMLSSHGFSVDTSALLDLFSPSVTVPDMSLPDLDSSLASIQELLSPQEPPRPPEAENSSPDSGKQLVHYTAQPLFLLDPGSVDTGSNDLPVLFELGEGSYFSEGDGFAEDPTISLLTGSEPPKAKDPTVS
# How it was run: as §1
# SPIC = molecular target: T8, SPIC (Homo sapiens, UniProt Q8N5J4 1-248); conditions: protein: recombinant; tags: N-terminal GST; dsDNA, one strand shown
# T8 sequence: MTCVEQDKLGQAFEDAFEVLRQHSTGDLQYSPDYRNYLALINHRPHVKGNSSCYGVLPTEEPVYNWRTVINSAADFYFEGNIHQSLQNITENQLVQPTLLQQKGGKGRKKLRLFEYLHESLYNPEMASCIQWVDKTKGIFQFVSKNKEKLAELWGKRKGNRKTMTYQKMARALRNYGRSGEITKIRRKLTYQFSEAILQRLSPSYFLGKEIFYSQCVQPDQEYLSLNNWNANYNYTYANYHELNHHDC
# How it was run: as §1
# ELF4 = ELF4 (Homo sapiens, UniProt Q99607 1-663); conditions: protein: recombinant; tags: N-terminal GST; dsDNA, one strand shown
# Sequence of ELF4 (Q99607 whole entry): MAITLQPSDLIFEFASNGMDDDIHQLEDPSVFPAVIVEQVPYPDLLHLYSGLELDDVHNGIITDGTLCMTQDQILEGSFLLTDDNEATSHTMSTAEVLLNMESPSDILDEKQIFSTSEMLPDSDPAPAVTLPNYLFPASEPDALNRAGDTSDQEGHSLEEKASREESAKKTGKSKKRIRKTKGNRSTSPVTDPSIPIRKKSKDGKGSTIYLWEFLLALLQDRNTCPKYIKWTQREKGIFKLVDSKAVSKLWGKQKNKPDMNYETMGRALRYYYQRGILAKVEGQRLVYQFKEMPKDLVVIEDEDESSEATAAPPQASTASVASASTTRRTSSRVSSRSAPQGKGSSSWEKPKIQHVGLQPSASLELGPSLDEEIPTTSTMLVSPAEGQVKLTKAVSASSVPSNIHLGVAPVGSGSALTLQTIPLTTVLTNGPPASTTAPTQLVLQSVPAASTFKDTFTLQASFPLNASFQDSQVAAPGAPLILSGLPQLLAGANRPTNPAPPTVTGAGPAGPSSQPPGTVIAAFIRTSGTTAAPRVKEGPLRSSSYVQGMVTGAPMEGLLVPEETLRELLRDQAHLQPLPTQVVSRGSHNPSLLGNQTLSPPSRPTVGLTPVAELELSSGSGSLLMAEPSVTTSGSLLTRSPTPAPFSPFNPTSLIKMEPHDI
# How it was run: as §1
# ELK4 = molecular target: T9, ELK4 (Homo sapiens, UniProt P28324-2 1-405); conditions: protein: recombinant; tags: N-terminal GST; dsDNA, one strand shown
# T9 sequence: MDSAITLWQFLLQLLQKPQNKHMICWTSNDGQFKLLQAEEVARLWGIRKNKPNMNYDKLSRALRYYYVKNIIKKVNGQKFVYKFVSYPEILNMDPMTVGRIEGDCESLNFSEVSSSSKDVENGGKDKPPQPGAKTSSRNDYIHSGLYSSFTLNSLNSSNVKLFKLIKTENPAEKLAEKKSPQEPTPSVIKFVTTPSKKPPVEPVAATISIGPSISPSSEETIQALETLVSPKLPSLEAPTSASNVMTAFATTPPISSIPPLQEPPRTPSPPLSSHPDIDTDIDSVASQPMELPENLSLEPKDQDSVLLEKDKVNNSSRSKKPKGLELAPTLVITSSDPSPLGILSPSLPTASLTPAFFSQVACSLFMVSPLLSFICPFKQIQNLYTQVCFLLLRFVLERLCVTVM
# How it was run: as §1
# ETV2 = molecular target: T10, ETV2 (Homo sapiens, UniProt O00321 1-342); conditions: protein: recombinant; tags: N-terminal GST; dsDNA, one strand shown
# T10 sequence: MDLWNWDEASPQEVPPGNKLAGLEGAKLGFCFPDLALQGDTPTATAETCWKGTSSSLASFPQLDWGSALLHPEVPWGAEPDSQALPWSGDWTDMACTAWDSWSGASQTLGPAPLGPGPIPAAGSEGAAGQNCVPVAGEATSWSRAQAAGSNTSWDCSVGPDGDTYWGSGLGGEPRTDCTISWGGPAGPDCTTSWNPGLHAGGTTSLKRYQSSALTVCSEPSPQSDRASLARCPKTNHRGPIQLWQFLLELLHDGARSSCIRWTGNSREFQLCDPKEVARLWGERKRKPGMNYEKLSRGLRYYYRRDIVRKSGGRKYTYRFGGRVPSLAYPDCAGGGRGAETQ
# How it was run: as §1
# ELF3 = molecular target: T11, ELF3 (Homo sapiens, UniProt P78545 1-371); conditions: protein: recombinant; tags: N-terminal GST; dsDNA, one strand shown
# T11 sequence: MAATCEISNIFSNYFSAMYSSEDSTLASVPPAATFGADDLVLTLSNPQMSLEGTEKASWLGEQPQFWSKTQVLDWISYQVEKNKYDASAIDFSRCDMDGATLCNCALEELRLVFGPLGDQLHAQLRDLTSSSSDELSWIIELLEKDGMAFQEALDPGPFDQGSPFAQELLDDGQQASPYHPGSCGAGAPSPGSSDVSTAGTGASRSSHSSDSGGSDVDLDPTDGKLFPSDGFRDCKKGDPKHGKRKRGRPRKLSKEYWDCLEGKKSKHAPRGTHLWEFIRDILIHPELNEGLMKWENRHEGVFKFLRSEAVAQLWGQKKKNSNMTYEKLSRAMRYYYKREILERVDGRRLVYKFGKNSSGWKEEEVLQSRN
# How it was run: as §1
# CRX = CRX (Homo sapiens, UniProt O43186 1-299); conditions: protein: recombinant; tags: N-terminal GST; dsDNA, one strand shown
# Sequence of CRX (O43186 whole entry): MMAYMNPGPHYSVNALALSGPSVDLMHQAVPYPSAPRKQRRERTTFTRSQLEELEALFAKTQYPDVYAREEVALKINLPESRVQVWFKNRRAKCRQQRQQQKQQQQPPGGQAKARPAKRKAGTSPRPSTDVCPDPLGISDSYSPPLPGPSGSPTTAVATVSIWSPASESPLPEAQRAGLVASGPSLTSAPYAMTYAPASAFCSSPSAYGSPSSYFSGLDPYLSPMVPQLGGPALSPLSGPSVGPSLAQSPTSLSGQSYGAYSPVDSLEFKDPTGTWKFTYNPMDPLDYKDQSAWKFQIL
# How it was run: as §1
# ETV1 = ETV1 (Homo sapiens, UniProt P50549 1-477); conditions: protein: recombinant; tags: N-terminal GST; dsDNA, one strand shown
# Sequence of ETV1 (P50549 whole entry): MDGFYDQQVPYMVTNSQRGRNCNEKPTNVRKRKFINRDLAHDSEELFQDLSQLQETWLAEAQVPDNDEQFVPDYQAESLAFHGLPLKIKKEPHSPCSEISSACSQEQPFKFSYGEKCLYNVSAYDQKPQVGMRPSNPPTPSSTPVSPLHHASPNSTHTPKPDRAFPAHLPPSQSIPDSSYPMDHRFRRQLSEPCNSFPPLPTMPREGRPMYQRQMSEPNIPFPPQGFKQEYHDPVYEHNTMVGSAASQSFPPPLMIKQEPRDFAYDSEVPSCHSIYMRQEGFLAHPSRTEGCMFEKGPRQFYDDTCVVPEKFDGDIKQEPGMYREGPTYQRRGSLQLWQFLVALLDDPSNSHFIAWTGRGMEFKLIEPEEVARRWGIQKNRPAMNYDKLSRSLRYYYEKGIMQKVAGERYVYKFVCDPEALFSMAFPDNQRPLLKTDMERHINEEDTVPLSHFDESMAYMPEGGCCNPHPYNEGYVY
# How it was run: as §1
sequence,measurement,setting,value
TTGTAC,binding signal,FLI1,"1.37 fold enrichment (6-mer frequency, TF over GST control)"
same,binding signal,ELK1,"1.51 fold enrichment (6-mer frequency, TF over GST control)"
same,binding signal,GABPA,"1.32 fold enrichment (6-mer frequency, TF over GST control)"
same,binding signal,ERG,"1.33 fold enrichment (6-mer frequency, TF over GST control)"
same,binding signal,ELF1,"1.41 fold enrichment (6-mer frequency, TF over GST control)"
same,binding signal,EHF,"1.33 fold enrichment (6-mer frequency, TF over GST control)"
same,binding signal,SPI1,"1.39 fold enrichment (6-mer frequency, TF over GST control)"
same,binding signal,SPIB,"1.44 fold enrichment (6-mer frequency, TF over GST control)"
same,binding signal,ELK3,"1.18 fold enrichment (6-mer frequency, TF over GST control)"
same,binding signal,FEV,"1.52 fold enrichment (6-mer frequency, TF over GST control)"
same,binding signal,ETV5,"1.48 fold enrichment (6-mer frequency, TF over GST control)"
same,binding signal,HSF1,"1.24 fold enrichment (6-mer frequency, TF over GST control)"
same,binding signal,SPIC,"1.46 fold enrichment (6-mer frequency, TF over GST control)"
same,binding signal,ELF4,"1.47 fold enrichment (6-mer frequency, TF over GST control)"
same,binding signal,ELK4,"1.55 fold enrichment (6-mer frequency, TF over GST control)"
same,binding signal,ETV2,"1.48 fold enrichment (6-mer frequency, TF over GST control)"
same,binding signal,ELF3,"1.39 fold enrichment (6-mer frequency, TF over GST control)"
same,binding signal,CRX,"1.2 fold enrichment (6-mer frequency, TF over GST control)"
same,binding signal,ETV1,"1.24 fold enrichment (6-mer frequency, TF over GST control)"
